Compound activity from PubChem.
Sampled rows, rich in hits. Any-hit rate of the full collection: about 2.4%.
A3G deaminase: blocks human APOBEC3G single-stranded DNA deamination; Q9HC16; recombinant A3G, ssDNA deamination FAM/TAMRA fluorescence; inhibition, % at 20 µM; 330,000 compounds, 0.28% hits; AID 493012;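 active means inhibition of at least 40% at 20 µM, with no more than 30% in the related APOBEC3A deaminase screen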
Target sequence (Q9HC16 whole entry, looked up): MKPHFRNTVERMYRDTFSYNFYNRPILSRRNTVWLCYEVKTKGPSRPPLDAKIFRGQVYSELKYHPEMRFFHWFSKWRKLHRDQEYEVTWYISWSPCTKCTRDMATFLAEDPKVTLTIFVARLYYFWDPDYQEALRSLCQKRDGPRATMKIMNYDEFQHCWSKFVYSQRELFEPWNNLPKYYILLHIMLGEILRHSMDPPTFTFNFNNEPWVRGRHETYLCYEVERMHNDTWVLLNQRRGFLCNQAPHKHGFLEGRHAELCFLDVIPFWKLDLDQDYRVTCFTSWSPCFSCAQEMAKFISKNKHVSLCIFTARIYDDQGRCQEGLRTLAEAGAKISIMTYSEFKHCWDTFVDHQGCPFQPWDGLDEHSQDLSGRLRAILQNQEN
APOBEC3A inh: inhibitors of human APOBEC3A DNA deaminase; recombinant A3A, FAM/TAMRA ssDNA deamination fluorescence; inhibition, % at 20 µM; 330,000 compounds, 0.41% hits; AID 493011;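 active means at least 40% inhibition at 20 µM here, with at most 30% in a related deaminase screen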
PfG6PD inh: PfG6PD (Plasmodium falciparum) enzyme inhibition; PfGluPho enzyme, NADPH resazurin-diaphorase fluorescence; inhibition, % at 20 µM; 350,000 compounds, 0.78% hits; AID 504690;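 active means inhibition reaching at least a set limit at 20 µM in the primary screen, cut at about 59% in these data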
PfM18AAP inh-1: PfM18AAP enzyme inhibition. recombinant PfM18AAP, H-Glu-NHMec fluorogenic cleavage. inhibition, % at 7.35 µM. 290,000 compounds, 1.2% hits. AID 1822;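 active means inhibition above the campaign mean inhibition over all tested compounds plus 3 SD, cut at about 28% in these data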
Yeast superoxide: caloric restriction mimetics inhibiting age-related superoxide in yeast | S. cerevisiae aged cells, superoxide DHE fluorescence; hits give low values | superoxide response (% of plate mean), % at 10 µM | 330,000 compounds, 0.18% hits | AID 2690;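 active means superoxide response under a set limit, about three screen SD below normal, cut at about 65% in these data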;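 further: yeast aged for seven days with compound at 30 °C before DHE staining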
PfM18AAP inh-2: PfM18AAP inhibition, confirmation; shares compounds with PfM18AAP inh-1; recombinant PfM18AAP, H-Glu-NHMec fluorogenic cleavage; inhibition, % at 7.35 µM; 2,400 compounds, 28% hits;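 active means mean inhibition over replicate wells above the hit cutoff set for the earlier primary screen, cut at about 29% in these data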
CTSL1 counter: counter-screen for PFM18AAP inhibitors: confirmation of human cathepsin L inhibitors | 2,400 tested, under 10 active | shares compounds with PfM18AAP inh-1 | purified cathepsin L1, Z-Leu-Arg-MCA fluorescence | AID 2178 | inhibition, % at 5.96 µM;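 active means average inhibition across replicates above the hit cutoff set in the earlier primary screen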
Target sequence (P07711 whole entry, looked up): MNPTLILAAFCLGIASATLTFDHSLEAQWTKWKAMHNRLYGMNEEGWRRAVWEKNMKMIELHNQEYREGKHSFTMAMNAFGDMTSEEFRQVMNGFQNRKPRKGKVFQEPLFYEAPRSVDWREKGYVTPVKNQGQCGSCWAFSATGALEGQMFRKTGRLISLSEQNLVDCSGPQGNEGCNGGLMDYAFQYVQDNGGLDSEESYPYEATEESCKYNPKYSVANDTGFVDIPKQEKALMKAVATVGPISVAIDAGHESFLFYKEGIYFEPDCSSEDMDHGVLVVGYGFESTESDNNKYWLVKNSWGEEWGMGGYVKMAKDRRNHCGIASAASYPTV
Of the large screens only hits and unclear results are named; the others gave an inactive call (follow-up assays come after a bar, where shown).

COc1ccc(-c2oc(NC(=O)CSc3ncn[nH]3)c(C#N)c2-c2ccc(OC)cc2)cc1	PfM18AAP inh-1 73 | PfM18AAP inh-2 inactive | CTSL1 counter inactive
CCOC(=O)c1sc(NC(=O)CSc2ncn[nH]2)c(C#N)c1C	PfM18AAP inh-1 40 | PfM18AAP inh-2 inactive | CTSL1 counter inactive
NC(=O)C1CCN(CC(=O)Nc2ccccc2Sc2ccccc2)CC1	none
Cc1cc(N2O[C@]34C=C[C@]25C[C@@H](O)CC[C@]5(C)C3CC[C@]2(C)[C@@H]([C@H](C)/C=C/[C@H](C)C(C)C)CC[C@H]24)no1 (stereo partly specified)	Yeast superoxide 57 (no result: PfM18AAP inh-1)
Cc1ccc(S(=O)(=O)N/N=C/c2ccc(C(=O)O)cc2)cc1	none
COc1ccccc1OC(=O)CCN1c2ccccc2Sc2ccccc21	none
Cc1cccc(C)c1OCc1cc(C(=O)N(C)CCc2ccccn2)no1	none
CC(C(=O)NC(=O)NC1CCCCC1)N1CCN(c2ccc(O)cc2)CC1 (stereo unspecified)	none (no result: PfM18AAP inh-1)
Cc1ccc(Nc2n[nH]c(=S)s2)cc1	none (no result: A3G deaminase, APOBEC3A inh, PfM18AAP inh-1, Yeast superoxide)
COC(=O)c1ccc(CNC(=O)C(NC(=O)c2ccco2)C(C)C)cc1 (stereo unspecified)	none
O=C1CCCC(=O)C1CS(=O)(=O)c1ccccc1	none
COc1ccc(NC(=O)NNC(=O)c2ccc3ccccc3c2O)c(OC)c1	PfM18AAP inh-1 36 | PfM18AAP inh-2 inactive | CTSL1 counter inactive
Cc1cc(C)n(-c2nc3c(c(=O)n(C)c(=O)n3C)n2CC(O)COc2ccccc2C)n1 (stereo unspecified)	none (no result: A3G deaminase, APOBEC3A inh, PfG6PD inh, Yeast superoxide)
Oc1ccc(N2CCN(Cc3nc4ccccc4[nH]3)CC2)cc1	PfM18AAP inh-1 42 | PfM18AAP inh-2 inactive | CTSL1 counter inactive
CCCCOP(=O)(c1ccc(N(C)C)cc1)C(O)c1ccc(N(C)C)cc1 (stereo unspecified)	PfM18AAP inh-1 34 | PfM18AAP inh-2 inactive | CTSL1 counter inactive
Cc1sc2nc(C3CC3)nc(N3CCN(C(=O)c4ccc(Cl)cc4)CC3)c2c1C	none
CC1=C(C(=O)Nc2ccccc2C(=O)N2CCN(c3ccccc3)CC2)SCCO1	none (no result: A3G deaminase, APOBEC3A inh, PfM18AAP inh-1, Yeast superoxide)
Cc1cc(OC(=O)c2cc(C(F)(F)F)cc(C(F)(F)F)c2)c([N+](=O)[O-])c(=O)[nH]1	none
CCOC(=O)c1c(NC(=O)C2CCCO2)sc2c1CCC2 (stereo unspecified)	none
Cc1ccccc1-n1c(=O)c2ccccc2n2c(=O)[nH]nc12	none
CCCC1OC(c2ccco2)OCC1CC (stereo unspecified)	none (no result: A3G deaminase, APOBEC3A inh, PfM18AAP inh-1, Yeast superoxide)
O=C(NNC(=S)Nc1ccccc1)c1ccncc1	none
Cc1ccc2sc(C)[n+](CCO)c2c1	PfM18AAP inh-1 37 | PfM18AAP inh-2 inactive | CTSL1 counter inactive
O=C(O)c1ccccc1C(=O)Nn1cnnc1	PfM18AAP inh-1 37 | PfM18AAP inh-2 36 | CTSL1 counter inactive
Nc1ccc(-c2nc3ccc([N+](=O)[O-])cc3[nH]2)cc1	none
COc1cc(C2C(C(=O)c3cccs3)=C(O)C(=O)N2c2cc(C)on2)ccc1O (stereo unspecified)	PfM18AAP inh-1 55 | PfM18AAP inh-2 inactive | CTSL1 counter inactive
O=c1[nH][nH]c(=S)n1-c1ccccc1C(F)(F)F	PfM18AAP inh-1 61 (no result: A3G deaminase, APOBEC3A inh, PfG6PD inh, Yeast superoxide) | PfM18AAP inh-2 inactive | CTSL1 counter inactive
C(=C\c1ccco1)/C=N/n1cnnc1	PfM18AAP inh-1 58 | PfM18AAP inh-2 inactive | CTSL1 counter inactive
O=C(Nc1cccc(Cl)c1)N(CCN1CCOCC1)Cc1ccccc1F	PfM18AAP inh-1 71 | PfM18AAP inh-2 inactive | CTSL1 counter inactive
Cc1csc(=O)n1CC(=O)Nc1ccc(Cl)cc1F	none (no result: PfM18AAP inh-1)
CCc1ccccc1NC(=O)NNC(=O)c1ccc2ccccc2c1O	PfM18AAP inh-1 39 | PfM18AAP inh-2 inactive | CTSL1 counter inactive
Cc1ccc(C)c(C(=O)Cn2c(NCCO)nc3ccccc32)c1	none
CC1=NOC(=O)/C1=C\c1ccc(-c2ccc(Cl)c(C(=O)O)c2)o1	none (no result: Yeast superoxide)
CCOc1ccc(Cl)cc1/C=N/O	none
COc1cc2c(cc1OC)C(C)N(C(=O)c1cc3c(C)cc(C)cc3[nH]1)CC2 (stereo unspecified)	none
O=C(NNC(=S)Nc1ccccc1)Nc1ccccc1	PfM18AAP inh-1 53 | PfM18AAP inh-2 inactive | CTSL1 counter inactive
COC(=O)c1ccc(=O)c2nc3/c(=C/O)c(O)cc(=O)c3[nH]c12	Yeast superoxide 45 (no result: A3G deaminase, APOBEC3A inh)
COCCN=c1scc(-c2cccs2)n1/N=C/c1ccc(O)c(O)c1O	PfM18AAP inh-1 42 | PfM18AAP inh-2 inactive | CTSL1 counter inactive
Nc1ccc(O)cc1C(=O)OCC(=O)c1ccc(C2CCCCC2)cc1	PfM18AAP inh-1 36 (no result: A3G deaminase, APOBEC3A inh) | PfM18AAP inh-2 inactive | CTSL1 counter inactive
CCOC(=O)c1sc(NNC(=O)c2ccc(C)cc2)nc1C	PfM18AAP inh-1 37 | PfM18AAP inh-2 inactive | CTSL1 counter inactive
CC(C)n1cnc2c(=S)nc[nH]c21	none | PfM18AAP inh-2 inactive | CTSL1 counter inactive
CCCC(=O)N(c1ccc2oc(=O)sc2c1)S(=O)(=O)c1cccs1	PfM18AAP inh-1 37 | PfM18AAP inh-2 inactive | CTSL1 counter inactive
O=S(=O)(c1cccs1)N1CN(Cc2ccccc2)c2nc3ccccc3nc21	none
CC1(C)C(=O)Nc2ccccc2N1C(=O)COC(=O)CNS(=O)(=O)c1ccc(Br)cc1Cl	none (no result: A3G deaminase, APOBEC3A inh, PfM18AAP inh-1, Yeast superoxide)
Cc1ccc2c(c1)C(=O)N1[C@H]3c4ccccc4OC[C@@H]3[C@H](c3ccccc3)[C@]1(C)C(=O)N2	none (no result: PfM18AAP inh-1)
COc1cccc(C(=O)Nn2cnnc2)c1OC	PfM18AAP inh-1 43 | PfM18AAP inh-2 52 | CTSL1 counter inactive
O=C(O)Cc1sc(Nc2ccc(Cl)cc2)nc1-c1cccs1	PfM18AAP inh-1 33 (no result: Yeast superoxide) | PfM18AAP inh-2 inactive | CTSL1 counter inactive
N=C1/C(=C\c2coc3ccc(O)cc3c2=O)C(=O)N=C2SC=CN12	PfM18AAP inh-1 49
CCN(CC)S(=O)(=O)c1cc([N+](=O)[O-])ccc1NNC(=O)Nc1ccccc1OC	PfM18AAP inh-1 56 | PfM18AAP inh-2 inactive | CTSL1 counter inactive
O=C(Nc1nnc(-c2ccccc2Cl)o1)c1nc2ccccc2s1	none
O=C(CC(C(=O)O)c1cccc(Cl)c1Cl)c1ccccc1 (stereo unspecified)	none
CCCCNC(=O)NC1(C(F)(F)F)Oc2ccccc2O1	PfM18AAP inh-1 81 | PfM18AAP inh-2 inactive | CTSL1 counter inactive
C/C(=N\Nc1nc(Cl)c(Cl)cc1Cl)c1ccc(S(=O)(=O)NCc2ccco2)cc1	PfM18AAP inh-1 49 | PfM18AAP inh-2 inactive | CTSL1 counter inactive
C/C(=N\Nc1ccc(C(=O)O)cc1)c1ccc(Br)cc1	PfM18AAP inh-1 32 | PfM18AAP inh-2 inactive | CTSL1 counter inactive
CCc1ccc(-c2cc(C(=O)Nn3cnnc3)c3ccccc3n2)cc1	PfM18AAP inh-1 43 | PfM18AAP inh-2 46 | CTSL1 counter inactive
O=C1CCC/C(=N/NC(=O)c2cc(NS(=O)(=O)c3cccs3)cc(NS(=O)(=O)c3cccs3)c2)C1	PfM18AAP inh-1 30
